Hits are enriched below; roughly 3.1% of the tested compounds scored in any of these assays.
mTORC1 inh: mTORC1 pathway inhibition measured by phospho-rpS6 | 0.78% of 44,000 active | Potency, µM (series often up to 38.3 µM), inactives show at the highest dose activity change, negative = inhibition, usual class: inhibitors | Tsc2-/- p53-/- MEF, phospho-rpS6 immunofluorescence/PI, 24 h | AID 493208;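 also: potency is read from the fitted curve at half-maximal effect; plate controls were DMSO for no effect and rapamycin for full effect; nearly all actives have a fitted effect of over 50% in size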
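Immunofluorescence of rpS6 phosphorylation in Tsc2-/-, p53-/- MEFs after 24 h compound exposure, normalized to propidium iodide signal. Activity is expressed as % positive cells, thresholded with 7.5 nM rapamycin.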
OvCa metastasis: blocks SKOV3ip1 adhesion and invasion in omental model; SKOV3ip1-GFP adhesion/invasion on 3D omental model, fluorescence; Potency, µM (top dose mostly 45.8 µM), inactives show at the highest dose activity change, negative = inhibition, most hits filed as inhibitors; 0.1% of 46,000 active; AID 1963576;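 also: potency is read from the fitted curve at half-maximal effect; plate controls were DMSO wells for no effect and tomatine positive control wells for full effect; nearly all actives have a fitted effect of over 65% in size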
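Adhesion/invasion was scored as fixed GFP-labeled SKOV3ip1 cell counts (488/509 nm), normalized to DMSO and tomatine controls. Cancer cells in serum-free medium, with four compound doses (0.36-46 umol/L), sat 2 hr at RT then 16 hr at 37 C on a 48 hr fibroblast/mesothelial/ECM culture.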
p53null 39C kill: selectivity test: cytotoxicity in p53 null cells, nonpermissive temperature; H1299 p53-null (neo) cells, 39C, ATPlite viability, 24 h; Potency, µM (doses to about 46.1 µM), for inactives: top-dose activity, negative = cell killing, hits mostly cytotoxic; 0.97% of 55,000 active; AID 904;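 also: potency is read from the fitted curve at half-maximal effect; 0% = DMSO only and -100% = full killing by 100 µM tamoxifen; nearly all actives have a fitted effect of over 50% in size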
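Following overnight plating at 37C (600 cells/well), H1299-neo or H1299-p53A138V cells are dosed up to 46 uM. Incubation lasts 24 hr at 39C before ATP detection.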
p53null 32C tox: selectivity test: cytotoxicity in p53 null cells, permissive temperature | 0.62% of 55,000 active | Potency, µM (doses to about 46.1 µM), for inactives: at the top dose activity change, negative = cytotoxicity, hits mostly cytotoxic | AID 903 | H1299-neo p53 null cells, ATP luminescence, 24 h, 32C;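 also: potency is read from the fitted curve at half-maximal effect; 0% = DMSO only and -100% = full killing by 100 µM tamoxifen; nearly all actives have a fitted effect of over 55% in size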
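AC50 values derive from Hill modelling of qHTS concentration-response data (up to 46 uM) in H1299-neo cells. Cells were treated 24 h at 32C following overnight attachment at 37C; viability was read as cellular ATP.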
PMP22 txn prim: modulators of PMP22 gene transcription in S16 Schwann cells | S16 Pmp22-F2sN Schwann cells, FLuc/NLuc coincidence luminescence, 24 h | Potency, µM (series often up to 57.5 µM), without a hit: at the highest dose activity change, negative = inhibition, most hits filed as inhibitors | 2% of 43,000 active | AID 1508649; active = clear falling dose curves in both reporters; inconclusive = both reporters move, but less clearly or upward; inactive = either reporter flat; the % is the NLuc reporter signal; also: potency is read from the fitted curve at half-maximal effect; % is scaled to controls: 0 for no effect and ±100 for the full control effect
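qHTS, 1536-well. Cells seeded, compounds added by pin tool, 24 h 37C. Nano-Glo reagent 1 (lysis/FLuc), 10 min RT, read; Stop&Glo, 10 min RT, read NLuc.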
S16 F2sN tox: toxic to S16 Pmp22-F2sN Schwann cells; 0.48% of 43,000 active; S16 Pmp22-F2sN Schwann cells viability, CellTiter-Glo, 24 h; Potency, µM (top dose mostly 57.5 µM), without a hit: at the highest dose activity change, negative = cytotoxicity, usual class: cytotoxic; also: potency is read from the fitted curve at half-maximal effect; % is scaled to controls: 0 for no effect and ±100 for the full control effect; nearly all actives have a fitted effect of over 65% in size
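S16 Pmp22-F2sN Schwann cells (500-1,000/well) in phenol-red-free DMEM with 10% FBS received 23 nL compound by pin tool for 24 h at 37 °C. Viability was then read as CellTiter-Glo luminescence after 15 min at room temperature.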
NLuc sat counter: counter-screen for PMP22 expression modulators: NanoLuc inhibition, saturating substrate. Secreted NLuc enzyme (filtered S16 cell medium), Nano-Glo luminescence. shares compounds with PMP22 txn prim. 4% of 690 active. AID 1508638. Potency, µM (doses to about 57.5 µM), inactives show top-dose activity change, negative = inhibition, hits mostly inhibitors; also: potency is read from the fitted curve at half-maximal effect; % is scaled to controls: 0 for no effect and ±100 for the full control effect
NLuc Km counter: NanoLuc inhibition at Km substrate, PMP22 artifact check; shares compounds with PMP22 txn prim; 5% of 690 active; secreted NLuc enzyme, coelenterazine luminescence, Km conditions; Potency, µM (top dose mostly 57.5 µM), for inactives: top-dose activity change, negative = inhibition, actives largely listed as inhibitors; also: potency is read from the fitted curve at half-maximal effect; % is scaled to controls: 0 for no effect and ±100 for the full control effect
FLuc counter: firefly luciferase enzyme inhibition artifact for PMP22 screen | shares compounds with PMP22 txn prim | purified P. pyralis FLuc, luminescence, 10 min | Potency, µM (titrated, usually from 57.5 µM), for the others: at the highest dose activity, negative = inhibition, most hits filed as inhibitors | 690 tested, under 10 active | AID 1508640; also: % of control where 0% means no effect
Target sequence (P08659 whole entry, looked up): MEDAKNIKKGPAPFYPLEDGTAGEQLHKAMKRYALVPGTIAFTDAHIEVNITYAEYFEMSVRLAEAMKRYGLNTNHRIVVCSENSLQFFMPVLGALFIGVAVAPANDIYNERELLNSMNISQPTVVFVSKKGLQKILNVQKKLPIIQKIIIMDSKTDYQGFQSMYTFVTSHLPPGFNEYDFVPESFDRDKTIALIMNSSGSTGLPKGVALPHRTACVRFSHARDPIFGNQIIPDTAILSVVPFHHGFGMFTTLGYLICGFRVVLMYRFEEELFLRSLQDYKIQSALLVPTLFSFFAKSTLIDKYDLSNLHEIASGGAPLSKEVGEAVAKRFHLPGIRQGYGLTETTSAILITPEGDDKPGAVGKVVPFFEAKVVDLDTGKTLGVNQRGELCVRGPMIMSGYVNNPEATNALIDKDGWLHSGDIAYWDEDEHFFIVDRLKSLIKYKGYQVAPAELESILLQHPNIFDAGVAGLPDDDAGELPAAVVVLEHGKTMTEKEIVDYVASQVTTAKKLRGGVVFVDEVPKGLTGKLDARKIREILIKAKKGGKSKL
S16 F2sN tox cnf: S16 Schwann cell cytotoxicity, confirmatory; shares compounds with PMP22 txn prim; S16 Schwann cells viability, CellTiter-Glo ATP luminescence, 24 h; Potency, µM (titrated, usually from 57.5 µM), for inactives: top-dose activity change, negative = viability loss, hits mostly cytotoxic; 7% of 690 active; also: potency is read from the fitted curve at half-maximal effect; % is scaled to controls: 0 for no effect and ±100 for the full control effect
PMP22 txn cnf: PMP22 transcription modulation, confirmatory; Potency, µM (top dose mostly 57.5 µM), for the others: at the highest dose activity change, negative = inhibition, hits mostly inhibitors; 22% of 690 active; S16 Schwann cells Pmp22-F2sN, dual luciferase, 24 h; shares compounds with PMP22 txn prim; active = clear falling dose curves in both reporters; inconclusive = both reporters move, but less clearly or upward; inactive = either reporter flat; the % is the FLuc reporter signal; also: potency is read from the fitted curve at half-maximal effect
PMP22 HiBiT cnf: confirmation of modulators of rat PMP22 protein expression. shares compounds with PMP22 txn prim. S16 Schwann cells Pmp22-HiBiT, luminescence, 48 h. 95 tested, under 10 active. Potency, µM (doses to about 27.9 µM), without a hit: at the top dose activity change, negative = inhibition, usual class: inhibitors
Target sequence (P25094 whole entry, looked up): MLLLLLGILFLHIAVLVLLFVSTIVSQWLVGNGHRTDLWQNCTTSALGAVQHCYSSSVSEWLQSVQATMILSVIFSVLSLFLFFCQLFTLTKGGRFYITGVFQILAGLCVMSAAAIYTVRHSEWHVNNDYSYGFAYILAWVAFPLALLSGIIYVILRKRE
* hit, by the source's call; i = inactive; ? = inconclusive; . = not tested or not shown. Unless noted, calls follow the shape of the dose curve; as a rule, active = well fitted curve in the direction sought with a large enough effect; inconclusive = small, poorly fitted or top-dose-only effect, or another doubt; inactive = no such curve, though single readings can be large; an effect the other way counts as inactive or inconclusive.

SMILES	mTORC1 inh	OvCa metastasis	p53null 39C kill	p53null 32C tox	PMP22 txn prim	S16 F2sN tox	NLuc sat counter	NLuc Km counter	FLuc counter	S16 F2sN tox cnf	PMP22 txn cnf	others
COc1cc(N2CCN(C)CC2)ccc1Nc1nc(N)c(C(=O)c2c(Cl)cccc2Cl)s1	.	8.0%	.	.	.	.	.	.	.	.	.
COc1ccc(Nc2ncc(C(=O)N3CCN(c4cccc(Cl)c4)CC3)c3ccccc23)cc1	-17.5%	6.0%	7.0%	27.1%	13.5µM*	-16.0%	?	1.4%	6.3%	-11.2%	?
Cc1ccc2sc(N3CCN(C(=O)CCS(=O)(=O)c4ccc(F)cc4)CC3)nc2c1C	-7.1%	-3.6%	4.4%	-4.9%	?	?	.	.	.	.	.
CCOC(=O)N1CCN(Cc2nc3cc(NC(=O)c4ccccc4[N+](=O)[O-])ccc3n2C(C)C)CC1	0.6%	?	-3.6%	-8.1%	11.2µM*	?	?	-4.5%	-4.8%	7.5%	-21.6%
Clc1cc(Cl)cc(CNc2ncncc2-c2ccc3c(c2)OCO3)c1	.	-34.7%	.	.	.	.	.	.	.	.	.
Cc1oc(-c2ccc(Cl)cc2)nc1CN1CCCC(C(=O)NCCc2ccccc2)C1 (stereo unspecified)	3.7%	2.2%	-1.6%	-4.3%	18.9µM*	-13.0%	-9.6%	-15.4%	-19.9%	?	-29.3%
COc1ccc(NC(=O)Cn2c(=O)cc(C)c3c(C)nn(C)c32)cc1	-14.2%	i	-17.1%	12.5%	15.8µM*	0.8%	-4.3%	-2.8%	3.0%	-3.5%	-13.6%
CC(C)C[C@H](CC(=O)O)C(=O)N[C@@H](Cc1c[nH]c2ccccc12)C(=O)N[C@@H](C)c1ccccc1	.	5.8%	.	.	.	.	.	.	.	.	.
CCOc1ccc(NC(=O)c2cc3sc(Cl)cc3n2CC)cc1	-1.3%	-14.5%	13.3%	-7.1%	11.9µM*	-28.2%	2.0%	2.0%	1.3%	-6.2%	?
COc1ccc(NC(=O)Cn2c(=O)n(CCC(=O)NCc3ccccc3OC)c(=O)c3ccccc32)cc1Cl	-4.8%	i	20.1%	4.9%	15µM*	8.3%	-5.1%	3.4%	6.2%	-18.8%	12.9µM*	PMP22 HiBiT cnf=?
CCOc1ccccc1NC(=O)CSc1nnc2[nH]c(=O)cc(-c3ccccc3)n12	-1.1%	-0.6%	26.1%	?	-45.6%	-5.8%	.	.	.	.	.
COc1ccc(Cn2c(SCC(=O)N(C)Cc3ccccc3)nc3ccccc32)cc1	0.0%	-3.3%	10.6%	17.6%	20µM*	-26.2%	?	?	?	-10.6%	-9.4%
CSc1oc(-c2ccc(F)cc2)nc1S(=O)(=O)c1ccccc1	.	.	25.7%	-1.0%	.	.	.	.	.	.	.
CCOc1cc(C(Nc2cc(C)ccn2)c2ccc3cccnc3c2O)ccc1OC (stereo unspecified)	?	i	?	?	10µM*	?	?	17.2µM*	-1.5%	?	?
COc1ccc(-c2onc(C)c2C)cc1S(=O)(=O)NCc1ccc(C)o1	-10.4%	-16.7%	-7.8%	8.7%	8.91µM*	-13.1%	-2.6%	1.4%	10.4%	-10.4%	?
O=c1cc(-c2cccc3c2Sc2ccccc2S3)oc(N2CCOCC2)c1	.	-13.4%	.	.	.	.	.	.	.	.	.
O=C1COc2ccc(-c3cc(-c4ccc(F)cc4)c4c(n3)-c3ccccc3OC4)cc2N1	1.5%	i	.	.	16.8µM*	24.4%	-4.7%	7.1%	5.7%	?	?
CC(=O)N1c2ccc(S(=O)(=O)NCC3CCC(C(=O)Nc4cc(C)ccc4C)CC3)cc2CC1C (stereo unspecified)	-20.3%	-21.9%	-8.1%	0.9%	?	?	-15.5%	2.3%	4.0%	-24.3%	-47.2%
C[C@H](O)[C@@H]1C(=O)N2C(C(=O)O)=C(S[C@@H]3CN[C@H](CNS(N)(=O)=O)C3)[C@@H](C)[C@@H]12	.	18.9%	.	.	.	.	.	.	.	.	.
COc1ccc(NC(=O)CCCn2c(=O)c3cccn3c3cccnc32)cc1Cl	-4.2%	-4.5%	-11.6%	-8.9%	15µM*	-0.5%	-17.4%	-17.7%	-6.7%	-5.9%	-25.9%
C[C@H](NC(=O)C(=O)Nc1ccccc1C(C)(C)C)C(=O)N[C@@H](CC(=O)O)C(=O)COc1c(F)c(F)cc(F)c1F	.	13.8%	.	.	.	.	.	.	.	.	.
CCNc1cc(NC2CCC(O)CC2)nc(Nc2ccc3c(ccn3Cc3ccccc3)c2)n1 (stereo unspecified)	.	-6.8%	.	.	.	.	.	.	.	.	.
Cn1cc(CN(C(=O)Nc2ccccc2)C2CCCCC2)c2ccccc21	-6.4%	32.6%	?	-4.9%	9.46µM*	?	?	?	-25.7%	-15.6%	?

Screens: PubChem BioAssay, National Center for Advancing Translational Sciences (NCATS)
